# Source: the supplement of paper PMC6555819
# Key:
# Test in all cases: PBM binding z-score (relative to random genomic background probes); higher = stronger binding; sequences stand for … in GC…GCGATTGACAGCGTAGAATGAAGG
# [1] = test system: FXR:RXRa (NR concentration 270 nM, RXRa partner concentration 90 nM)
# Outline: (§1)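 Scanned fluorescence from custom Agilent 4×180K protein-binding microarrays was regression-normalized. Binding z-scores use random background probes as reference. Ligand-free nuclear receptor dimers were incubated on the arrays for 1 h and detected with antibodies against each partner (one per run).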
# [2] = test system: LXRa:RXRa (NR concentration 270 nM, RXRa partner concentration 90 nM)
# Outline: as §1
# [3] = test system: LXRa homodimer (NR concentration 270 nM)
# Outline: as §1
# [4] = test system: LXRb:RXRa (NR concentration 270 nM, RXRa partner concentration 90 nM)
# Outline: as §1
# [5] = test system: LXRb homodimer (NR concentration 270 nM)
# Outline: as §1
# [6] = test system: PPARa:RXRa (NR concentration 270 nM, RXRa partner concentration 90 nM)
# Outline: as §1
# [7] = test system: PPARg:RXRa (NR concentration 180 nM, RXRa partner concentration 90 nM)
# Outline: as §1
# [8] = test system: PPARg:RXRa 270nM:90nM, anti-RXR (NR concentration 270 nM, RXRa partner concentration 90 nM)
# Outline: as §1
# [9] = test system: PPARg:RXRa 30nM:10nM, anti-RXR (NR concentration 30 nM, RXRa partner concentration 10 nM)
# Outline: as §1
# [10] = test system: PPARg:RXRa 90nM:30nM, anti-RXR (NR concentration 90 nM, RXRa partner concentration 30 nM)
# Outline: as §1
# [11] = test system: PPARg:RXRa DBDmut IVT, anti-RXR (DBD mutation: RXRa K156A/R161A, NR concentration 270 nM, RXRa partner concentration 90 nM)
# Outline: as §1
# [12] = test system: PPARg:RXRa IVT, anti-PPARg (NR concentration 270 nM, RXRa partner concentration 90 nM)
# Outline: as §1
# [13] = test system: PPARg DBDmut:RXRa IVT, anti-PPARg (DBD mutation: PPARg1 K132A/R137A, NR concentration 270 nM, RXRa partner concentration 90 nM)
# Outline: as §1
# [14] = test system: PPARg DBDmut IVT, anti-PPARg (DBD mutation: PPARg1 K132A/R137A, NR concentration 270 nM)
# Outline: as §1
# [15] = test system: PPARg homodimer (NR concentration 180 nM)
# Outline: as §1
# [16] = test system: PXR:RXRa (NR concentration 270 nM, RXRa partner concentration 90 nM)
# Outline: as §1
# [17] = test system: PXR homodimer (NR concentration 270 nM)
# Outline: as §1
# [18] = test system: RARa:RXR (NR concentration 270 nM, RXRa partner concentration 90 nM)
# Outline: as §1
# [19] = test system: RARa homodimer (NR concentration 270 nM)
# Outline: as §1
Sequence,PBM binding z-score [1],PBM binding z-score [2],PBM binding z-score [3],PBM binding z-score [4],PBM binding z-score [5],PBM binding z-score [6],PBM binding z-score [7],PBM binding z-score [8],PBM binding z-score [9],PBM binding z-score [10],PBM binding z-score [11],PBM binding z-score [12],PBM binding z-score [13],PBM binding z-score [14],PBM binding z-score [15],PBM binding z-score [16],PBM binding z-score [17],PBM binding z-score [18],PBM binding z-score [19]
CCCCGGAGGACAGAAGGTCAGAGCTGTCCGCTTT,0.952,1.41,0.417,1.09,-0.645,1.87,-0.0611,0.529,-0.911,0.0217,-0.634,-0.0521,-2.12,-1.93,1.56,1.25,-0.156,1.87,0.0931
CGAACTAGGTCAGAACAGGACAGTTAAGGATGAT,1.32,0.929,-0.00999,0.73,-0.36,3.07,5.13,4.49,2.04,3.46,7,7.32,3.55,1.83,1.49,1.15,0.458,1.41,0.874
AGTCAAAGTTCACGAGGTAACGTAAGATTCAGCT,7.1,6.36,3.51,4.18,1.13,5.7,7.78,7.53,4.79,7.08,1.37,4.03,1.17,0.67,2.91,5.13,2.45,4.95,1.29
CGTCAAAGTTCAAGTTAACGTAACAGAAAGCAGC,7.26,6.56,4.75,4.33,2.63,5.3,5.08,5.71,2.68,4.8,0.502,2.16,0.474,0.736,3.88,4.92,4.14,3.96,2.01
CGAACTAGGTCAGAACAGTACAGTGAAGGATGAT,1.08,0.839,0.06,0.623,-0.447,2.86,5.05,4.39,1.99,3.68,7.19,7.31,2.36,3.58,1.14,0.921,0.234,0.873,0.291
CGTCAAAGTTCAACTAAGTTAACGTAAAGCACGC,7.25,5.95,4.61,4.33,2.56,4.99,5.09,5.05,2.33,4,0.764,1.89,1.94,1.78,2.97,6.14,5.97,4.09,2.57
CGTCAAAGTTCAAGGTTACGTAACAGAAAGCAGC,6.96,5.9,2.46,4.07,1.18,5.3,4.97,5.43,2.35,4.26,0.998,2.75,1.55,1.22,2.53,4.66,2.48,4.11,1.38
ACTAGTTGCTCAGCTGAGGTCACACACAATTCGG,2.75,2.94,1.75,3.4,0.214,3.4,1.17,1.69,0.448,1.24,0.944,1.76,0.496,1.18,1.91,4.3,1.44,4.26,0.561
TTACGAAGGTGAAAGGTCGTTGATGCACGCCTTG,3.43,3.33,0.283,2.75,-0.598,5.25,8.12,7.35,6.74,8.17,2.05,4.53,0.416,0.212,1.39,3.77,0.289,5.13,0.203
TAGCCTAGGTCAGATCGGGCGAGTATACGCTATA,1.73,1.03,-0.449,0.569,-0.387,1.58,0.654,1.08,-0.174,0.958,0.488,1.31,-0.335,-0.507,0.138,0.314,-0.678,0.971,-1.26
ATATGTAGCTTAAGGGTCATTCAGGTTGGTTCGC,3.83,3.86,1.83,3.79,0.863,4.2,3.93,5.35,3.44,5.39,0.343,2.21,1.55,0.663,2.61,4.83,1.67,4.2,0.894
TAGCCTAGGACATGCGGGCCAGTATAGTGTCGGC,-0.531,-0.882,-1.1,-1.16,-1.2,-0.741,0.232,-0.867,-0.747,-0.931,-0.985,-0.448,-1.11,-0.53,-1.04,-0.867,-0.905,-0.797,-0.552
GCTGCTAGGTCAGGTTGGTCGGCTAACGGGTACG,1.01,0.53,-0.245,0.0524,-0.665,1.04,0.113,0.773,-0.581,0.235,2.56,1.97,-0.279,-0.788,0.576,-0.127,-0.593,0.317,-0.865
ATTTGTAGGTTATCGGGTCATTCAGTTTGCGCAT,3.62,4.05,3.03,3.67,2.31,4.47,6.03,5.66,2.93,5.14,6.74,6.84,2.14,2.88,3.32,4.01,6.61,3.9,2.71
CTCGAAAGGTCGGTTGAGGTGAGTAAACGGATAA,2.7,1.73,-0.0936,1.39,-0.228,2.84,0.202,1.25,0.048,0.00835,-0.271,0.901,0.0903,-0.255,0.98,3,0.167,2.19,0.141
CGAACTAAGTCATTGACAGGACAGTGAATAGTAA,-0.324,-0.239,-0.0692,-0.347,-0.466,-0.0981,0.241,0.0844,-0.211,-0.239,0.976,0.473,-0.569,0.367,-0.739,-0.093,-0.313,0.0796,0.472
CCTACTGGGCCATTCAGAGGTCATTGATCATATG,2.92,4.32,6.45,3.73,0.365,3.82,2.59,3.24,0.818,2.26,4.59,4.4,0.046,0.818,2.59,4.8,2.3,4.59,0.867
CGTCCAAGGTCAGCAGGTCACTGAAAGCGACGTG,6.56,4.66,0.808,3.7,0.0267,5.5,5.54,5.5,1.58,4.01,3.75,4.56,0.394,-1.07,5.36,4.71,0.781,6.22,2.7
ATCTCTAGGTAAAGTTCAGCGAAAGATCGATAGA,1.69,2.33,1.67,1.65,0.72,2.81,3.77,4.78,2.56,4.27,2.11,2.5,1.45,1.53,1.49,2.29,1.48,2.06,0.708
CCTCGGAGGACACCAGGAGGTCAGAGCTGCCAGA,1.2,1.69,0.739,1.12,-0.792,2.14,0.153,0.169,-0.691,-0.278,-0.249,0.459,-1.54,-1.67,1.78,2.17,-0.014,2.56,0.922
TCTGCTAGGTCAGTTGGGCAGCTAACGAGCTGCC,0.934,0.385,-0.629,0.223,0.28,1.12,0.0296,1.52,0.946,1.17,2.07,2.7,-0.163,-0.28,0.0544,-0.242,-1.29,0.253,-1.12
CATACCGGGTCAGCTAGGCCAGAGTAGGGACGGC,2.5,1.78,-0.499,1.04,-0.0141,3.1,2.07,1.87,0.181,0.975,1.21,2.82,0.167,0.0787,0.359,1.05,-0.232,1.76,-0.125
CCTGCTAGGTCTATGGTCAGCTAAAGCAGCTCGC,-0.302,-0.394,-0.393,-0.493,-0.41,-0.509,-0.485,0.268,-1.04,-0.432,-0.291,-0.225,-0.749,-1.11,-0.133,-0.569,-0.846,-0.37,-0.766
ATATGAAGGTTATCGGGTCATTCAGTTTGCGCAT,4.04,3.38,1.74,3.02,0.891,4.1,4.21,4.21,1.52,3.11,3.47,4.42,1.16,1.48,2.47,3.93,8.15,4.44,0.435
TAGCCTAGGCCATGGGCCAGTATACCACGCGAAC,-0.747,-0.914,-0.864,-1.07,-1.23,-0.56,0.326,-0.0896,-0.9,-0.67,-0.977,-0.175,-0.116,-1.11,-1.27,-0.806,-1.11,-0.86,-1.48
GCTGCTAGGTCAGGTTGGTCAACTAACGGGTACG,1.14,0.685,-0.134,0.695,-0.424,1.46,0.577,0.833,-0.708,0.0771,3.05,2.52,-0.717,-0.77,0.891,0.217,-0.382,0.842,-0.0438
CGTCTAAGGTCAAGGTCAGTGAAAGAGACTCGAA,8.18,6.22,1.33,5.02,1.18,6.43,6.86,6.78,3.43,5.94,4.02,4.78,0.613,0.471,4.29,5.41,1.4,5.75,2.57
